Values joined by “and” are separate entries in the source; they are usually repeats but may differ in a detail not shown here. Identical values can stand only once. Active and inactive are the calls of the source. Rule as the data show it: active = inhibition above about 80%; inactive = the rest.

The nature of the first test: RCMB18 cell growth, single agent and combined, cisplatin and BGB IC40 combos (AID 1671462).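 Also: cells exposed to compound for four days.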 As to conditions: RCMB18 medulloblastoma cells, single agent, at 5 µM, stronger effect = higher value.
For orientation: inhibition means the drop in the measured response relative to a control, in per cent. As to `CCn1cc(C(=O)O)c(=O)c2cc(F)c(N3CCNCC3)nc21`, the inhibition was -15.2% and -21.3%.
Still for that read-out and setting: then `O=C(O)CCCCCCCC(=O)O`, with -26.4%; and `O=NN(CCCl)C(=O)NCCCl`, with -38.3%; and `Cc1oncc1C(=O)Nc1ccc(C(F)(F)F)cc1`, with 34.1%.

Another test can be described thus: CRL1545 cell growth, single agent and combined, cisplatin and BGB IC20 combos (AID 1671464).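 Also: cells exposed to compound for 96 hours before readout; 0% = vehicle DMSO and 100% = high DMSO killing control.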 As to conditions: CRL1545 osteosarcoma cells, at 0.5 µM, stronger effect = higher value.
Consider `CCn1cc(C(=O)O)c(=O)c2cc(F)c(N3CCNCC3)nc21`, for which the inhibition was 9.99% (inactive) and 6.3% (inactive).
With `O=C(O)CCCCCCCC(=O)O`, the inhibition is -28.2% (inactive).
`O=NN(CCCl)C(=O)NCCCl`: the inhibition was -14.2% (inactive).
`Cc1oncc1C(=O)Nc1ccc(C(F)(F)F)cc1`: the inhibition is -17.2% (inactive).

Staying with this test, now noted: CRL1545 osteosarcoma cells, measured here: with BGB IC20 combination, at 0.5 µM, stronger effect = higher value.
Turning to `CCn1cc(C(=O)O)c(=O)c2cc(F)c(N3CCNCC3)nc21`, the inhibition was -15.9% and 0.601%.
On the same count and under the same terms, then `O=C(O)CCCCCCCC(=O)O`, with -60.3%.
Take `O=NN(CCCl)C(=O)NCCCl`: the inhibition was -17.2%.
Turning to `Cc1oncc1C(=O)Nc1ccc(C(F)(F)F)cc1`, the inhibition was -12.4%.

Still in this test, the particulars now being: CRL1545 osteosarcoma cells, measured here: with cisplatin IC20 combination, at 0.5 µM, stronger effect = higher value.
Consider `CCn1cc(C(=O)O)c(=O)c2cc(F)c(N3CCNCC3)nc21`, for which the inhibition is 21.7% and 9.15%.
Still for that read-out and setting: then `O=C(O)CCCCCCCC(=O)O`, with -14.7%; and `O=NN(CCCl)C(=O)NCCCl`, with -12.8%.
Same read-out and setting: then `Cc1oncc1C(=O)Nc1ccc(C(F)(F)F)cc1`, with -21.5%.

The test is the same for the next values; noted with them: CRL1545 osteosarcoma cells, single agent, at 0.05 µM, stronger effect = higher value.
Consider `CCn1cc(C(=O)O)c(=O)c2cc(F)c(N3CCNCC3)nc21`, for which the inhibition is -9.98% and 9.98%.
Still for that read-out and setting: then `O=C(O)CCCCCCCC(=O)O`, with -52%.
Same read-out and setting: then `O=NN(CCCl)C(=O)NCCCl`, with -3.95%; and `Cc1oncc1C(=O)Nc1ccc(C(F)(F)F)cc1`, with -28.9%.

Still in this test, the particulars now being: CRL1545 osteosarcoma cells, single agent, at 5 µM, stronger effect = higher value.
With `CCn1cc(C(=O)O)c(=O)c2cc(F)c(N3CCNCC3)nc21`, the inhibition is -24.6% and 24.3%.
On the same count and under the same terms, then `O=C(O)CCCCCCCC(=O)O`, with -52.1%; and `O=NN(CCCl)C(=O)NCCCl`, with 10.1%.
The same measure, in the same setting: in the case of `Cc1oncc1C(=O)Nc1ccc(C(F)(F)F)cc1` it was 28.1%.

These data come from PubChem BioAssay.
